Test results: PubChem BioAssay (EPA / NIEHS)
Results filed as inconclusive are left out. Activity calls are given as the source filed them. The calls were made as follows: active = hit-call score of the fitted dose curve at least 0.9, where 1 is the maximum; inconclusive = response in the unintended direction; inactive = score below 0.9.

Assays:
[1] = molecular target: rabbit Imidazoline 2 Central (I2C), CKB (gene 100009085) (UniProt P00567); experiment: NVS_ENZ_rabI2C: NovaScreen (NVS) Enzymatic Assay for rabbit Imidazoline 2 Central (I2C) (AID 2283228)
rabbit Imidazoline 2 Central (I2C), CKB (gene 100009085), sequence (P00567 whole entry, looked up): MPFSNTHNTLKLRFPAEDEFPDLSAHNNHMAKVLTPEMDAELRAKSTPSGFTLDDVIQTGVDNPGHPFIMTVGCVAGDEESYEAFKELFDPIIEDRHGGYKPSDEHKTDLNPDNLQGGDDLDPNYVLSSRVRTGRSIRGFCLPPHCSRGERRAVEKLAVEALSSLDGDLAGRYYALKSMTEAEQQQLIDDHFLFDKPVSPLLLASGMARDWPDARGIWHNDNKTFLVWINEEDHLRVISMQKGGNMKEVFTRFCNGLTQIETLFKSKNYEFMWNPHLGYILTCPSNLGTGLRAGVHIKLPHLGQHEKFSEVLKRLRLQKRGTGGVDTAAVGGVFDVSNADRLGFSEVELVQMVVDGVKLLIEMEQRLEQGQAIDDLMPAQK
In short: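 Rabbit brain membranes, cell-free; readout by filter-based scintillation counting 1.5 hours after dosing, loss of signal vs DMSO. Initial duplicate test at 25 uM, then concentration-response with 50 uM top concentration.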

[2] = molecular target: sheep Cyclooxygenase-1 (Cox1), PTGS1 (gene 443551) (UniProt P05979); experiment: NVS_ENZ_oCOX1: NovaScreen (NVS) Enzymatic Assay for sheep Cyclooxygenase-1 (Cox1) (AID 2283239);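 also: actives reduce cyclooxygenase activity so potencies are for inhibitors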
sheep Cyclooxygenase-1 (Cox1), PTGS1 (gene 443551), sequence (P05979 whole entry, looked up): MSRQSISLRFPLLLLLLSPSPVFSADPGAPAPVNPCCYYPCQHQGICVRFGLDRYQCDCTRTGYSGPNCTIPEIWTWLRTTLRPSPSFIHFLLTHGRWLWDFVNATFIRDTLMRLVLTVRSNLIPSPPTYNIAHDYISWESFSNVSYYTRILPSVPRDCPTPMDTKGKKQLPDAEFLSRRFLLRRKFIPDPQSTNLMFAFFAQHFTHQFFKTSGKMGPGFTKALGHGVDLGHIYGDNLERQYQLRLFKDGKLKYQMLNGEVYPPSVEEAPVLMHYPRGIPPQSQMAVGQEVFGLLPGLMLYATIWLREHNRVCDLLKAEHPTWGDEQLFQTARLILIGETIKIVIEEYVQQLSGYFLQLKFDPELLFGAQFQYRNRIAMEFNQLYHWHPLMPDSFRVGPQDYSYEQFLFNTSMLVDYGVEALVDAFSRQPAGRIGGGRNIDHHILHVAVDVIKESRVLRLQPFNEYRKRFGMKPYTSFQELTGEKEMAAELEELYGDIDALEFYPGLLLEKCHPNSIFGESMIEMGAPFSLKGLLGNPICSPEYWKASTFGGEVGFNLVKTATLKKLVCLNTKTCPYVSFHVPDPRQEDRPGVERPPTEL
In short: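 Colorimetric enzyme readout using sheep seminal-vesicle cyclooxygenase-1, measured 0.66 h post-dosing. Single-concentration duplicates at 25 uM first, then concentration series for actives, with DMSO as baseline and plate controls.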

[3] = tested on: bovine Angiotensin II Receptor Type 2 (AT2), gene 407157; experiment: NVS_GPCR_bAT2: NovaScreen (NVS) G Protein-Coupled Receptor Assay for bovine Angiotensin II Receptor Type 2 (AT2) (AID 2283240)
In short: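 Radioligand displacement on bovine cerebellar membranes, 1 hour incubation, filter-based scintillation counting; loss of signal vs DMSO. Duplicate single-point screen at 25 uM, then concentration-response to 50 uM maximum.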

[4] = molecular target: bovine Dopamine Receptor (DR), Non-selective Binding, DRD1 (gene 281125) (UniProt Q95136); experiment: NVS_GPCR_bDR_NonSelective: NovaScreen (NVS) G Protein-Coupled Receptor Assay for bovine Dopamine Receptor (DR), Non-selective Binding (AID 2283241)
bovine Dopamine Receptor (DR), Non-selective Binding, DRD1 (gene 281125), sequence (Q95136 whole entry, looked up): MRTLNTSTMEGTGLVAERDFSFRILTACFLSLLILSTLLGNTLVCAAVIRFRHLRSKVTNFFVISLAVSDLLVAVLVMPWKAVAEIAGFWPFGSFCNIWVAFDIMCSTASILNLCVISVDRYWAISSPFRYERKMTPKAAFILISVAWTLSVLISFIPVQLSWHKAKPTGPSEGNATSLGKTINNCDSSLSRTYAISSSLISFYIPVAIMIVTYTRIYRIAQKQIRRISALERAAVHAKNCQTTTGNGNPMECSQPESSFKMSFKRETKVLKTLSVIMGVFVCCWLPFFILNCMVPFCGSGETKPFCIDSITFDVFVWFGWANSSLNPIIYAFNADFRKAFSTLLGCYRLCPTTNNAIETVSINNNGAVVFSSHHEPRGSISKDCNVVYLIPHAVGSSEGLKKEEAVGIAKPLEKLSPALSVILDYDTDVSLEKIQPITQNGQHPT
In short: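 Bovine striatal membranes; radioligand displacement read by filtration and scintillation counting 1 h after dosing, loss of signal vs DMSO. Screened in duplicate at 25 uM, then concentration-response for hits.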

[5] = molecular target: human Vascular Endothelial Growth Factor Receptor 2 (VEGFR2), KDR (gene 3791) (UniProt P35968); experiment: NVS_ENZ_hVEGFR2: NovaScreen (NVS) Enzymatic Assay for human Vascular Endothelial Growth Factor Receptor 2 (VEGFR2) (AID 2283230)
human Vascular Endothelial Growth Factor Receptor 2 (VEGFR2), KDR (gene 3791), sequence (P35968 whole entry, looked up): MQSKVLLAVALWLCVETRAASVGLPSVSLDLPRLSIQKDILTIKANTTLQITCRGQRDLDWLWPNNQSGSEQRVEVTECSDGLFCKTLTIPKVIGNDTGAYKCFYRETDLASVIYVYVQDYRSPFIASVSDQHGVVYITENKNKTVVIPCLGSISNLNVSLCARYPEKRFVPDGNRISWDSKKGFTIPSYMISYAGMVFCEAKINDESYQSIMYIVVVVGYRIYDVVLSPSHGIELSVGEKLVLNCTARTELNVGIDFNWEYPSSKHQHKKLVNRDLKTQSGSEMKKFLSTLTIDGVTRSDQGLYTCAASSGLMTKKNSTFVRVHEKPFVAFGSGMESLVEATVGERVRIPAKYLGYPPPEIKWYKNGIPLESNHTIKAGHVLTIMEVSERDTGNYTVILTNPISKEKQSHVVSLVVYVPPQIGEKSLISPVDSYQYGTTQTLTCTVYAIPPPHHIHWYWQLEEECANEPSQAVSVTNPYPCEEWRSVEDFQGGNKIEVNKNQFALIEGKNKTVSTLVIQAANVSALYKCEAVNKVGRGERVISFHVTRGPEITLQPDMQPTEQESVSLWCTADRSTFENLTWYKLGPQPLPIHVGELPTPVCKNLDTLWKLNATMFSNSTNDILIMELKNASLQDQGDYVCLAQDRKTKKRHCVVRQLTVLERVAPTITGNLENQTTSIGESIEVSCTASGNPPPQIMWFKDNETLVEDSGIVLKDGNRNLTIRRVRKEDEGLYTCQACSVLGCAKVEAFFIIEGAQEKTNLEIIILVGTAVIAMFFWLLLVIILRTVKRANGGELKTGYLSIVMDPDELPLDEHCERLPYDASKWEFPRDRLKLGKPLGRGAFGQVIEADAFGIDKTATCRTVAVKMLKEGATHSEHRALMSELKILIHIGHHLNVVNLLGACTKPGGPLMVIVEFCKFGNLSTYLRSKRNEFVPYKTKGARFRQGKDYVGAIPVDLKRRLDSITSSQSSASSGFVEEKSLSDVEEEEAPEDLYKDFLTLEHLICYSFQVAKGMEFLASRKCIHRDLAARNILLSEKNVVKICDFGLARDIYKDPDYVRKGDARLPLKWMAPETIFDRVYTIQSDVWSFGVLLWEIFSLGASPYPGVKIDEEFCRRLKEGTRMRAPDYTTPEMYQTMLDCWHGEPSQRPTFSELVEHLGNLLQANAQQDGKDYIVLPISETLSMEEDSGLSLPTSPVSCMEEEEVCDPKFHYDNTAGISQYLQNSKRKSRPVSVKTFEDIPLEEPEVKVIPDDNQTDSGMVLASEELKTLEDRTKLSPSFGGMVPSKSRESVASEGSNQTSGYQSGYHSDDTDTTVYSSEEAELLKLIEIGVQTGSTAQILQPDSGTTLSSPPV
In short: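 Cell-free recombinant VEGFR2 kinase, fluorescent substrate with electrophoretic mobility-shift separation; read 1 h after dosing. Screened at 25 uM in duplicate, hits to concentration-response up to 50 uM; loss-of-signal versus DMSO.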

[6] = molecular target: sheep Cyclooxygenase-2 (Cox2), PTGS2 (gene 443460) (UniProt P79208); experiment: NVS_ENZ_oCOX2: NovaScreen (NVS) Enzymatic Assay for sheep Cyclooxygenase-2 (Cox2) (AID 2283231)
sheep Cyclooxygenase-2 (Cox2), PTGS2 (gene 443460), sequence (P79208 whole entry, looked up): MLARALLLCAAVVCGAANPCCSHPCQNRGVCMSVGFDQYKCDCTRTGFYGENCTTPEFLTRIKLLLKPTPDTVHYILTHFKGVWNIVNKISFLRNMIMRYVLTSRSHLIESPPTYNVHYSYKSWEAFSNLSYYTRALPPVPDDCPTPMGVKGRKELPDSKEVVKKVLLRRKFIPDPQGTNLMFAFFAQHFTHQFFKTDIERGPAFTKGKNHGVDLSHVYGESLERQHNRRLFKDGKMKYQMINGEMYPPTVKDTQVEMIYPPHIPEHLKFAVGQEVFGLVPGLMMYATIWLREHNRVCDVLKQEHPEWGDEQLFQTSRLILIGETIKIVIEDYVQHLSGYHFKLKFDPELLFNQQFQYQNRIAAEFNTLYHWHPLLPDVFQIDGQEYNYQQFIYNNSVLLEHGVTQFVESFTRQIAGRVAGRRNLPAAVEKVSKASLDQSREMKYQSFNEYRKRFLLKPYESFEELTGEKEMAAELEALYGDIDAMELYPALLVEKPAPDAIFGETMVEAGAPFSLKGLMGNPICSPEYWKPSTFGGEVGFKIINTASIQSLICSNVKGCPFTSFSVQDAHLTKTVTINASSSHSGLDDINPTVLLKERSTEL
Protocol: NVS_ENZ_oCOX2 is a biochemical, single-readout assay that uses extracted gene-proteins from Ovine placenta in a tissue-based cell-free assay. Measurements were taken 0.66 hour after chemical dosing in a 96-well plate.NVS_ENZ_oCOX2 is one of one assay component(s) measured or calculated from the NVS_ENZ_oCOX2 assay. It is designed to make measurements of enzyme activity, a form of enzyme reporter, as detected with absorbance signals by Colorimetric technology.Data from the assay component NVS_ENZ_oCOX2 was analyzed into 1 assay endpoint. This assay endpoint, NVS_ENZ_oCOX2, was analyzed in the positive analysis fitting direction relative to DMSO as the negative control and baseline of activity. Using a type of enzyme reporter, loss-of-signal activity can be used to understand changes in the enzymatic activity as they relate to the gene PTGS2. Furthermore, this assay endpoint can be referred to as a primary readout, because this assay has produced multiple assay endpoints where this one serves a enzymatic activity function. To generalize the intended target to other relatable targets, this assay endpoint is annotated to the oxidoreductase intended target family, where the subfamily is cyclooxygenase.
(§1) Binding assays used specific radioligands (tritiated, iodinated) with non-radioactive competitive displacement ligands in agonist or antagonist protocols (as indicated) and various reference compounds and inhibitors to titrate specific binding to receptors and transporters. Most enzyme assays (CYPs, kinases, phosphatases, proteases, HDACs) used recombinant protein and specific substrates (fluorescence mostly, some colorimetric and radioactive) and inhibitors, followed by a biochemical separation of substrate and product. All assays for the biochemical HTS were initially run in duplicate at a single concentration (10 uM for CYP450 assays and 25 uM for all others). Assay-chemical combinations meeting a pre-defined threshold (e.g., 30% inhibition and other criteria defined below) were then run in singleton concentration-response format with maximum concentration of 20 uM for CYPs and 50 uM for all others. Each assay was run with positive and negative controls, and concurrent controls on every plate. The follow-up (secondary) screen tested active chemical-pairs in concentration series, as well as a few additional assays not tested in the primary screen, some selected negative inactives, and several cases re-run in the concentration series for confirmatory purposes.

[7] = molecular target: rat Constitutive Nitric Oxide Synthase (CNOS), Nos1 (gene 24598) (UniProt P29476); experiment: NVS_ENZ_rCNOS: NovaScreen (NVS) Enzymatic Assay for rat Constitutive Nitric Oxide Synthase (CNOS) (AID 2283236)
Protocol: NVS_ENZ_rCNOS is a biochemical, single-readout assay that uses extracted gene-proteins from Rat brain membranes in a tissue-based cell-free assay. Measurements were taken 1 hour after chemical dosing in a 96-well plate.NVS_ENZ_rCNOS is one of one assay component(s) measured or calculated from the NVS_ENZ_rCNOS assay. It is designed to make measurements of enzyme activity, a form of enzyme reporter, as detected with scintillation counting signals by Filter-based radiodetection technology.Data from the assay component NVS_ENZ_rCNOS was analyzed into 1 assay endpoint. This assay endpoint, NVS_ENZ_rCNOS, was analyzed in the positive analysis fitting direction relative to DMSO as the negative control and baseline of activity. Using a type of enzyme reporter, loss-of-signal activity can be used to understand changes in the enzymatic activity as they relate to the gene Nos1. Furthermore, this assay endpoint can be referred to as a primary readout, because this assay has produced multiple assay endpoints where this one serves a enzymatic activity function. To generalize the intended target to other relatable targets, this assay endpoint is annotated to the oxidoreductase intended target family, where the subfamily is nitric oxide synthase. […]

[8] = molecular target: rat Catechol-O-Methyl Transferase (COMT), Comt (gene 24267) (UniProt P22734); experiment: NVS_ENZ_rCOMT: NovaScreen (NVS) Enzymatic Assay for rat Catechol-O-Methyl Transferase (COMT) (AID 2283235)
rat Catechol-O-Methyl Transferase (COMT), Comt (gene 24267), sequence (P22734 whole entry, looked up): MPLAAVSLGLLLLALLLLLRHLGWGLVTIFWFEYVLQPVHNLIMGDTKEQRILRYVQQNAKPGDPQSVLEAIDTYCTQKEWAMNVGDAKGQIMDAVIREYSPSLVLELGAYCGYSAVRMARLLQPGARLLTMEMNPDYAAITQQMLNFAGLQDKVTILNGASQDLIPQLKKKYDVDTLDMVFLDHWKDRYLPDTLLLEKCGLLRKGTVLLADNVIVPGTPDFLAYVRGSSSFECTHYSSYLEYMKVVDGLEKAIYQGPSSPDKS
In short: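 Cell-free enzyme activity with protein extracted from rat dorsal striatum, measured by HPLC with absorbance detection. Compounds screened at 25 uM in duplicate; actives then run in concentration-response up to 50 uM, loss of signal versus DMSO.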

[9] = molecular target: human Vascular Endothelial Growth Factor Receptor 1 (VEGFR1), FLT1 (gene 2321) (UniProt P17948); experiment: NVS_ENZ_hVEGFR1: NovaScreen (NVS) Enzymatic Assay for human Vascular Endothelial Growth Factor Receptor 1 (VEGFR1) (AID 2283226)
human Vascular Endothelial Growth Factor Receptor 1 (VEGFR1), FLT1 (gene 2321), sequence (P17948 whole entry, looked up): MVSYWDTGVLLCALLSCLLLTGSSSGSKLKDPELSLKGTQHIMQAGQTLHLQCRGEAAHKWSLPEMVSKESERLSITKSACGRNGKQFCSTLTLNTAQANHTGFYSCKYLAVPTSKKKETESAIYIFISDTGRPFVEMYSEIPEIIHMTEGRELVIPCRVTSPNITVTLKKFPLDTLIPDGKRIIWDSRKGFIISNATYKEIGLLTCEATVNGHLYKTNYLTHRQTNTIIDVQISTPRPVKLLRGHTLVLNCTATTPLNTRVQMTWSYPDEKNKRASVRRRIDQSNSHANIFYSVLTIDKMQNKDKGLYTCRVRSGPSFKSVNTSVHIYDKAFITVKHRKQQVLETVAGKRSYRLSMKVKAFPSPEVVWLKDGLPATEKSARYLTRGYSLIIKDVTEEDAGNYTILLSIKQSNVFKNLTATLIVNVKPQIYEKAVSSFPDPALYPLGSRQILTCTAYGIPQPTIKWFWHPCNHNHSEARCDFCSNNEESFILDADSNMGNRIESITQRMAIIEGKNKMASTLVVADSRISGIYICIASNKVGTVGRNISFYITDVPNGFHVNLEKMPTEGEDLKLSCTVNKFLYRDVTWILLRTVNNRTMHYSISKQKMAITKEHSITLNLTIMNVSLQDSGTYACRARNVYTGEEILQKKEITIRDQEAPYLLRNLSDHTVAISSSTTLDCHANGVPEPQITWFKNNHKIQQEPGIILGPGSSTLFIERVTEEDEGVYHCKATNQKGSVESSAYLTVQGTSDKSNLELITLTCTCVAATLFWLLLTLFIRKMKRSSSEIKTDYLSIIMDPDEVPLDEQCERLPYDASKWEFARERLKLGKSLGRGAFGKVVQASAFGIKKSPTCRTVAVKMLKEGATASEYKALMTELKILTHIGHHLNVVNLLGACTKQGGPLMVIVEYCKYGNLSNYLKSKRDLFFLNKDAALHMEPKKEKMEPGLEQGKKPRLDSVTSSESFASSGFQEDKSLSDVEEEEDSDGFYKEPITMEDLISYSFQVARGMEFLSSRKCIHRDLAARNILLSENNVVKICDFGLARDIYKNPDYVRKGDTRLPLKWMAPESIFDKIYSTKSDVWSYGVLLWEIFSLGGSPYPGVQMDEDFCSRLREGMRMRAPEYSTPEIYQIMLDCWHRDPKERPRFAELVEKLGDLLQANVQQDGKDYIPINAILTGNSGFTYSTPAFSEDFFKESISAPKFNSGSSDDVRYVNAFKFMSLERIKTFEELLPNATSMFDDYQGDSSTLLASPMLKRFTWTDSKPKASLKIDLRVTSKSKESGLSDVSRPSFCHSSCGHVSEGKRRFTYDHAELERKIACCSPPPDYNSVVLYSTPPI
In short: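 Cell-free assay of recombinant human VEGFR1 kinase with substrate, measured 1 h after dosing; fluorescence with electrophoretic mobility-shift separation of substrate and product, referenced to DMSO; primary screen at 25 uM in duplicate, actives then run in concentration series.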

[10] = molecular target: Adenosine receptor A1 (Bos taurus) (UniProt P28190); experiment: NVS_GPCR_bAdoR_NonSelective: NovaScreen (NVS) G Protein-Coupled Receptor Assay for bovine Adenosine Receptor (AdoR), Non-selective Binding (AID 2283244)
Protocol: NVS_GPCR_bAdoR_NonSelective is a biochemical, single-readout assay that uses extracted gene-proteins from Bovine striatal membranes in a tissue-based cell-free assay. Measurements were taken 1 hour after chemical dosing in a 96-well plate.NVS_GPCR_bAdoR_NonSelective is one of one assay component(s) measured or calculated from the NVS_GPCR_bAdoR_NonSelective assay. It is designed to make measurements of radioligand binding, a form of binding reporter, as detected with scintillation counting signals by Filter-based radiodetection technology.Data from the assay component NVS_GPCR_bAdoR_NonSelective was analyzed into 1 assay endpoint. This assay endpoint, NVS_GPCR_bAdoR_NonSelective, was analyzed in the positive analysis fitting direction relative to DMSO as the negative control and baseline of activity. Using a type of binding reporter, loss-of-signal activity can be used to understand changes in the binding as they relate to the gene ADORA1. Furthermore, this assay endpoint can be referred to as a primary readout, because the performed assay has only produced 1 assay endpoint. To generalize the intended target to other relatable targets, this assay endpoint is annotated to the gpcr intended target family, where the subfamily is rhodopsin-like receptor.
as §1

Question: What does the source list for `O=C1c2ccccc2C(=O)N1CCc1noc(-c2ccc(CN3CCCCCC3)s2)n1`?
Answer: AC50 [1]: 7.93 µM (active); outcome [2]: inactive; outcome [3]: inactive; AC50 [4]: 14.6 µM (active)

Question: What does the source list for `CCCCOC(=O)c1ccc(O)cc1`?
Answer: outcome [5]: inactive; AC50 [6]: 7.62 µM (active); outcome [7]: inactive

Question: What does the source list for `CCCOC(=O)c1cc(O)c(O)c(O)c1`?
Answer: AC50 [6]: 14.8 µM (active); AC50 [8]: 0.454 µM (active); AC50 [2]: 12 µM (active)

Question: `Oc1ccc2ccccc2c1` was tested. Which AC50 [2] did it give?
Answer: 5.35 µM (active)

Question: For `Cc1c2ccccc2c(C)c2c1ccc1ccccc12`, which outcome [5] is on record?
Answer: inactive

Question: What about the AC50 [2] of the same compound?
Answer: 43.3 µM (active)

Question: Which AC50 [3] does the source give for `COc1ccc2cc(S(=O)(=O)N[C@H](CC(=O)N[C@H](Cc3ccc(CN4[C@H](C)CCC[C@@H]4C)cc3)C(=O)N(C)C(C)C)c3ccc4c(c3)OCO4)ccc2c1` here?
Answer: 37.5 µM (active)

Question: How did the outcome [5] turn out when `CCCCCCCCCCCCO` was run?
Answer: inactive

Question: How did the AC50 [1] turn out when `Clc1cc(Cl)c2c(c1)N=C1CCCCCN1C2` was run?
Answer: 6.89 µM (active)

Question: With `O=C1O[C@H]([C@@H](O)CO)C(O)=C1O` as the compound, how does the AC50 [8] read?
Answer: 11.5 µM (active)

Question: Which outcome [2] does the source give for `CC[C@H](NC(=O)c1cc(F)ccc1NS(=O)(=O)c1cccc2cccnc12)c1ccccc1` here?
Answer: inactive

Question: For `Cc1cc2c(cc1C(F)(F)F)N(C(=O)Nc1ccc(Oc3cccnc3C)nc1)CC2`, which outcome [9] is on record?
Answer: inactive

Question: `CC/C(=C(/CC)c1ccc(O)cc1)c1ccc(O)cc1` was tested. Which outcome [2] did it give?
Answer: inactive

Question: With `OCCO` as the compound, how does the outcome [5] read?
Answer: inactive

Question: `COc1cccc([C@H](O)C2CCN(CCc3ccc(F)cc3)CC2)c1OC` was tested. Which AC50 [1] did it give?
Answer: 12.7 µM (active)

Question: What about the AC50 [4] of the same compound?
Answer: 5.96 µM (active)

Question: `CCCCCc1ccc(N)cc1` was tested. Which AC50 [2] did it give?
Answer: 7.04 µM (active)

Question: `c1ccc(C[n+]2cccc3ccccc32)cc1` was tested. Which AC50 [1] did it give?
Answer: 11.9 µM (active)

Question: How did the outcome [5] turn out when `c1ccc2ccccc2c1` was run?
Answer: inactive

Question: How did the AC50 [3] turn out when `Cc1occc1C(=O)Nc1ccc(C(=O)N2CCC(F)(F)/C(=C\C(=O)N3CCC(N4CCCCC4)CC3)c3ccccc32)cc1` was run?
Answer: 3.76 µM (active)

Question: With `CN(C[C@@H](CC[N+]12CCC(C3CCCCC3)(CC1)CC2)c1ccc(Cl)c(Cl)c1)C(=O)c1cc(C(F)(F)F)cc(C(F)(F)F)c1` as the compound, how does the AC50 [3] read?
Answer: 36.7 µM (active)

Question: Which results are given for `CC(C)(C)c1cc(/C=C2\SC(N)=NC2=O)cc(C(C)(C)C)c1O`?
Answer: outcome [5]: inactive; outcome [2]: inactive; outcome [10]: inactive
